HT1080 IDH1KD tx – toxicity to HT-1080 IDH1 knockdown cells (counter line); Potency, µM (highest dose often 46.1 µM), without a hit: at the top dose activity, negative = toxicity, most hits filed as cytotoxic; AID 686971; HT-1080 IDH1 knockdown viability, ATP luminescence, 48 h; 360,000 tested, 2% active;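 also: potency is read from the fitted curve at half-maximal effect; 0% = DMSO wells and -100% = cell-free medium wells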
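After a 2 h attachment period, IDH1KD HT-1080 cells took pin-transferred compound for 48 h at 37 °C; ATP-based luminescence after 10 min room-temperature reagent incubation reported viability.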
IL1B secr inh – blocks inflammasome-driven IL-1 beta release; 360,000 tested, 4.7% active; THP-1 LPS/ATP IL-1B secretion, AlphaLISA, 16 h; hits give low values; AID 743279; activity change, % at 57.5 µM; in the data active = activity change below about -50%; inconclusive = mostly about -30% to -49%
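Secreted IL-1B measured by AlphaLISA bead assay after 16 h compound exposure of THP-1 cells; compounds (final up to 57.5 uM) added 1 h before LPS (250 ng/mL) and ATP (1.25 mM) stimulation; lower signal means less secretion.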
TDP1 cell noCPT – qHTS for Inhibitors of human tyrosyl-DNA phosphodiesterase 1 (TDP1): qHTS in cells in absence of CPT; Potency, µM (doses to about 46.2 µM), for the others: at the top dose activity change, negative = growth inhibition, usual class: inhibitors; DT40 Tdp1-/- hTDP1 cells, no CPT, ATP luminescence, 48 h; 420,000 tested, 15% active; also: potency is read from the fitted curve at half-maximal effect; nearly all actives have a fitted effect of over 55% in size
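Cells were dispensed at 400 per well, compounds added by pin tool, plates incubated ≥48 hr at 37 °C, then CellTiter-Glo added for 30 min at room temperature before luminescence reading. Line: DT40 Tdp1-/- complemented with hTDP1; camptothecin omitted.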
HT1080NT lethal – kills 2HG-producing HT-1080-NT fibrosarcoma cells; HT-1080-NT fibrosarcoma viability, CellTiter-Glo ATP luminescence, 48 h; AID 686970; 360,000 tested, 1.6% active; Potency, µM (titrated, usually from 46.1 µM), for the others: top-dose activity, negative = less viability, actives largely listed as cytotoxic;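 also: NT is the 2HG producing partner of a matched IDH1 knockdown line; potency is read from the fitted curve at half-maximal effect; 0% = DMSO-treated cells and -100% = media-only wells without cells; nearly all actives have a fitted effect of over 55% in size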
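Viability of the 2HG-overproducing fibrosarcoma line after 48 hours of compound exposure at 37 degrees C was determined by luminescence with CellTiter-Glo, and concentration-effect curves were then fitted and categorized.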
TDP1 cell CPT – DT40-hTDP1 cell growth loss with CPT; chicken DT40 Tdp1-/-;hTDP1 cells + 20 nM CPT, ATP luminescence, 48 h; Potency, µM (highest dose often 46.2 µM), for inactives: at the top dose activity change, negative = growth inhibition, actives largely listed as inhibitors; 420,000 tested, 12% active; also: potency is read from the fitted curve at half-maximal effect; nearly all actives have a fitted effect of over 55% in size
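Chicken DT40 Tdp1-/- cells stably complemented with human TDP1 were seeded at 400 cells/well in medium containing 20 nM camptothecin, exposed to pin-transferred compounds, and grown at 37 °C for at least 48 hr. Viability was read as ATP luminescence.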
* = called active by the depositor; ? = inconclusive; . = not tested or not shown; [ ] = dose if it differs, or a comment. Rows were chosen to be rich in hits. Some 19% of all compounds tested hit in one or more screens of this group. Unless noted, calls follow the shape of the dose curve; as a rule, active = well fitted curve in the direction sought with a large enough effect; inconclusive = small, poorly fitted or top-dose-only effect, or another doubt; inactive = no such curve, though single readings can be large; an effect the other way counts as inactive or inconclusive. Unless noted, % is scaled to controls: 0 for no effect and ±100 for the full control effect.

SMILES	HT1080 IDH1KD tx	IL1B secr inh	TDP1 cell noCPT	HT1080NT lethal	TDP1 cell CPT
Cc1ccc(S(=O)(=O)N2C[C@@H](C)[C@]3(C2)[C@H](O)[C@H](OC(=O)NCc2ccco2)C[C@H]2C(=O)N(c4ccccc4)C(=O)[C@H]23)cc1	2.3%	-8.9	-1.1%	0.9%	-1.0%
N#CC(=C1NC(=O)c2ccccc21)c1nc2ccccc2n1CCO	-0.1%	-74.0*	8.2µM*	14.8%	?
O=C(CCCN1C(=O)/C(=C/c2ccccc2Cl)SC1=S)N1CCCC1	-0.9%	-65.6*	20.6µM*	-6.6%	?
COc1ccc(/C=C2\SC(=S)N(CCCC(=O)NNC(=O)c3ccccc3O)C2=O)cc1	-29.3%	68.8	8.2µM*	?	?
CCN(CC)c1ccc(/C=C/c2cc(-c3ccccc3)c3ccccc3n2)cc1	-21.4%	34.1	25.9µM*	-1.8%	-51.2%
CCCCNC(=S)N/N=C/c1sccc1C	0.2%	-8.2	1.46µM*	-2.4%	0.92µM*
O=c1[nH]c(CSc2nnc(-c3ccccc3)n2C2CCCCC2)nc2ccccc12	-6.3%	5.3	20.6µM*	-2.2%	?
COc1cccc(CNC(=O)CCCn2nc(C)c3c(C)n(-c4ccc(C)cc4)nc3c2=O)c1OC	-3.5%	-15.2	?	0.0%	10.3µM*
COc1ccc(/C=N/NC(=S)Nc2ccccc2)cc1COc1ccc(Br)cc1	?	39.2	?	-28.4%	14.6µM*
CCN1CCc2nc3sc(C(=O)c4ccccc4)c(N)c3cc2C1	.	.	3.66µM*	.	2.59µM*
CCOC(=O)C1=NOC2(C1)C(=O)Nc1ccc(OC(F)(F)F)cc12 (stereo unspecified)	?	-11.2	16.4µM*	?	?
COc1ccc(C(C)=O)cc1CSc1nc(NCCc2ccccc2)c2ccccc2n1	.	.	10.3µM*	.	18.4µM*
COc1ccc(Cn2cc(C(=O)c3ccccc3)c(=O)c3cc(OC)ccc32)cc1	-14.0%	-12.3	-9.6%	-11.3%	3.3%
CCC1CCCCN1C(=O)COc1ccccc1NC(C)=O (stereo unspecified)	-0.3%	34.2	-22.1%	2.2%	-1.3%
CCOc1cc2[nH]c(=S)n(Cc3ccc(C(=O)NCCCN4CCOCC4)cc3)c(=O)c2cc1OCC	12.1%	0.0	18.4µM*	11.6%	?
COc1ccc(OC)c(NC(=O)CN(c2ccccc2OC)S(=O)(=O)c2ccc(C)cc2)c1	.	.	25.9µM*	.	16.4µM*
CCCCc1c(C)nc2ccc(OC)cc2c1SCCC(=O)O	-17.0%	50.8	-16.8%	5.2%	4.8%
Cc1ccc2c(=O)n3c(nc2c1)C(Cc1ccccc1)NC(=O)c1cc2ccccc2cc1-3 (stereo unspecified)	5.8µM*	-8.5	?	6.51µM*	?
Cc1ccc2nc(N3CCN(C(=O)C4CC4)CC3)sc2c1	.	.	-11.8%	.	-1.0%
O=C(CSc1nnc(-c2cccnc2)s1)Nc1ccc(C(=O)O)cc1	0.2%	9.7	-12.4%	4.2%	9.4%
CCn1c2ccccc2c2cc(NC(=O)c3cccc(OC)c3)ccc21	?	?	7.94µM*	12.6µM*	8.91µM*
O=C(NCCc1ccccc1)c1ccc2nc(N3CCCCC3)sc2c1	.	.	?	.	-11.0%
CCCCOC(=O)CSc1nnc(-c2ccccc2)o1	.	.	-19.9%	.	7.6%
O=C(Nc1ccc(Br)cc1)C1CCN(S(=O)(=O)c2cccc3nsnc23)CC1	.	.	-21.0%	.	?
COc1ccc(-c2nc3cc(C)ccc3cc2CN(C(=O)c2cccs2)C2CC2)cc1OC	.	.	13µM*	.	?
SMILES	HT1080 IDH1KD tx	IL1B secr inh	TDP1 cell noCPT	HT1080NT lethal	TDP1 cell CPT
COC(=O)c1cc(-c2ccccc2)n(CC(=O)O)c1C	13.4%	15.7	-12.6%	9.4%	25.0%
CC(C(=O)O)c1ccc2c(c1)CC(=O)c1ccccc1S2 (stereo unspecified)	.	.	-10.6%	.	-1.9%
CCN(CC)S(=O)(=O)c1ccc(N2CCCC2)c(NC(=O)c2ccccc2OC)c1	-6.4%	-2.3	14.6µM*	-1.7%	?
CCCN(CCC)CCNC(=O)C1(O)c2ccccc2NC(=O)N1c1cccc(OC)c1 (stereo unspecified)	23.3%	-2.5	9.6%	13.6%	-0.1%
O=C(NCCN1CCOCC1)c1ccc2c(c1)N(Cc1ccc(F)cc1)C(=O)CS2	-4.6%	-6.4	3.4%	0.9%	-9.6%
Cc1ccc(NC(=O)CN2CCN(Cc3ccccc3)CC2)cc1Cl	-9.4%	0.7	29.1µM*	-29.6%	-24.4%
COc1ccccc1N1CCN(S(=O)(=O)c2ccc(F)c(C(=O)Nc3ccc(Cl)cc3C(F)(F)F)c2)CC1	.	.	20.6µM*	.	?
CCOc1ccccc1NC(=O)CN(CCc1ccccc1)S(=O)(=O)c1ccc(C)cc1	.	.	16.4µM*	.	?
COc1cccc(NC(=O)c2c(C)nn(-c3ccccc3)c2Cl)c1	-9.6%	?	?	-1.1%	?
COc1ccc(C)cc1NS(=O)(=O)c1ccc2c(c1)[C@H]1C=CC[C@H]1[C@@H](c1cccc(Cl)c1)N2	.	.	20.6µM*	.	13µM*
COc1ccc2[nH]c(=O)c(CN(CC3CCCO3)C(=S)Nc3ccccc3)cc2c1 (stereo unspecified)	1.0%	-15.8	?	-7.6%	?
O=C(O)c1ccccc1Sc1c([N+](=O)[O-])cc(C(F)(F)F)cc1[N+](=O)[O-]	-7.1%	-66.7*	?	-6.9%	?
COC(C/C=C\[C@H](O)[C@@H](C)OCc1ccccc1)OC	12.5%	33.8	-3.0%	11.2%	-6.1%
Cc1cccn2c(=O)c(C(=O)NCc3ccccc3Cl)c(O)nc12	.	.	23.1µM*	.	16.4µM*

Source: PubChem BioAssay (National Center for Advancing Translational Sciences (NCATS))
